PubChem BioAssay (Tox21)
Inconclusive results are not listed. Active and inactive are the calls of the source. Unless noted, calls come from the whole dose curve; as a rule, active = well fitted curve in the direction sought with a large enough effect in the repeat runs; inconclusive = weak or mixed curves; inactive = no such curve, though single readings can be large; an effect the other way counts as inactive or inconclusive.

Assays:
[1] = qHTS assay for small molecule disruptors of the mitochondrial membrane potential - cell viability (AID 720634; calls by dose curve;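 note: human HepG2 liver cancer cells; series mostly up to about 83 µM; nearly all actives have a fitted effect of over 20% in size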)
Outline: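 Viability of HepG2 cells is scored from ATP content by luminescence; cells are exposed to compound for 1 hr at 37 C and 5% CO2, then dosed with m-MPI dye before the CellTiter-Glo reagent.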

[2] = qHTS assay for small molecule disruptors of the mitochondrial membrane potential (AID 720635)
Outline: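 HepG2 cells (2,000/well) attached overnight at 37C, then took compound for 1 hr at 37C, 5% CO2. Mito-MPS dye was added for 30 min; fluorescence was read at 490/535 nm (monomers) and 540/590 nm (aggregates).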

[3] = qHTS assay to test for compound auto fluorescence at 590 nm (red) in HepG2 cells (AID 720674)
Outline: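 Intrinsic compound fluorescence in the red window (Ex/Em 540/590 nm) is measured in attached HepG2 cells exposed for 1 hr, DMSO vehicle as baseline, benchmarked to Rose Bengal sodium.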

[4] = qHTS assay to test for compound auto fluorescence at 535 nm (green) in HepG2 cells (AID 720675)
[5] = qHTS assay to test for compound auto fluorescence at 460 nm (blue) in HEK293 cells (AID 720678)
Outline: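 HEK293 cells (2,000 per well, medium with 10% dialyzed FBS) attached for 4-5 hr at 37C, then received compound and stood overnight at 37C, 5% CO2. Blue fluorescence was read at Ex/Em 405/460 nm and expressed relative to triamterene.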

[6] = qHTS assay to test for compound auto fluorescence at 590 nm (red) in HEK293 cells (AID 720679)
Outline: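 HEK293 cells (2,000/well, medium with 10% dialyzed FBS) attached for 4-5 hr at 37C, received 23 nL compound and were incubated overnight at 37C, 5% CO2. Red fluorescence was then read at 540/590nm Ex/Em, referenced to Rose Bengal sodium.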

[7] = qHTS assay for small molecules that induce genotoxicity in human embryonic kidney cells expressing luciferase-tagged ATAD5 (AID 651632); note: nearly all actives have a fitted effect of over 15% in size
Outline: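 DMSO vehicle served as the control. HEK293T reporter cells, 16 hr at 37C, then 30 min Amplite at room temperature; ATAD5 induction is measured as luciferase activity.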

[8] = qHTS assay for small molecules that induce genotoxicity in human embryonic kidney cells expressing luciferase-tagged ATAD5 - cell viability (AID 651634; calls by dose curve; note: nearly all actives have a fitted effect of over 25% in size)
Outline: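 Here HEK293T cells with the ATAD5 luciferase reporter are incubated with test compounds for 15.5 hr, and cytotoxicity is then gauged by measuring protease activity in live cells using fluorescence.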

[9] = qHTS assay for small molecule agonists of the p53 signaling pathway - cell viability (AID 651633; calls by dose curve;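 note: p53RE-bla HCT reporter cells with a stable beta-lactamase p53 reporter; series mostly up to about 83 µM; nearly all actives have a fitted effect of over 30% in size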)
Outline: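 p53RE-bla cells, seeded at 4,000 per well and rested 5 h at 37 C/5% CO2, received compounds in DMSO for 16 h at 37 C. CellTiter-Glo was then added, and luminescence was read after 30 min at room temperature to gauge cytotoxicity.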
% is set by controls: 0 for no effect and ±100 for the full control effect.

CCCCCCCCCCCCC1CO1 (stereo not drawn)
inactive: outcome [1] | Potency [2] | outcome [3] | outcome [4] | outcome [5] | outcome [6]

O=CO
inactive: activity change, negative = cytotoxicity [1] 10.1% [at 8.08 µM] | fluorescence, relative to Rose Bengal [3] 0.134% [at 9.17 µM] | fluorescence, % of fluorescein control [4] -0.0157% [at 9.17 µM] | fluorescence, % of triamterene [5] 0.001% [at 9.17 µM] | fluorescence, % of fluorescent control [6] 0.473% [at 9.17 µM]

Cc1cccc(NC(=S)N(C)C)c1
inactive: outcome [7] | Potency [8] | outcome [1] | outcome [3] | outcome [4] | outcome [5] | outcome [6]

CC1=CC[C@H](CC=O)C1(C)C
inactive: outcome [7] | outcome [1] | Potency [2] | outcome [3] | outcome [4] | outcome [5] | outcome [6]

CCCCOC(=O)C(=O)OCCCC
inactive: outcome [7] | Potency [8] | outcome [1] | outcome [3] | outcome [4] | outcome [5] | outcome [6]

COC(=O)CCC(=O)O
inactive: outcome [7] | Potency [8] | outcome [1] | outcome [3] | outcome [4] | outcome [5] | outcome [6]

CCCCC(CC)COC(=O)c1ccccc1 (stereo not drawn)
inactive: outcome [7] | outcome [3] | outcome [5] | outcome [6]

Cc1cccc(Nc2ccncc2S(=O)(=O)NC(=O)NC(C)C)c1
inactive: outcome [7] | Potency [8] | outcome [1] | Potency [2] | fluorescence, relative to Rose Bengal [3] -0.554% [at 18.6 µM] | fluorescence, % of fluorescein control [4] 0.0113% [at 18.6 µM] | fluorescence, % of triamterene [5] 0.173% [at 18.6 µM] | fluorescence, % of fluorescent control [6] 0.875% [at 18.6 µM]

CC(C)(CO)[C@@H](O)C(=O)NCCCO
inactive: outcome [7] | Potency [8] | outcome [1] | Potency [2] | outcome [3] | outcome [4] | outcome [5] | outcome [6]

C=C(C)[C@@H]1CC[C@@H](C)C[C@@H]1O
inactive: outcome [9] | Potency [8] | outcome [1] | outcome [3] | outcome [4] | outcome [5] | outcome [6]

CCCCCCCCCCCCCC(=O)OC
inactive: outcome [7] | Potency [8] | outcome [3] | outcome [4] | outcome [5] | outcome [6]

CCS(=O)(=O)CCn1c([N+](=O)[O-])cnc1C
inactive: outcome [7] | Potency [8] | outcome [1] | Potency [2] | fluorescence, relative to Rose Bengal [3] 0.187% [at 18.6 µM] | fluorescence, % of fluorescein control [4] -0.217% [at 18.6 µM] | fluorescence, % of triamterene [5] -0.271% [at 18.6 µM] | fluorescence, % of fluorescent control [6] 0.0006% [at 18.6 µM]

C=CCOCC(O)CCl (stereo not drawn)
inactive: outcome [7] | Potency [8] | outcome [1] | outcome [3] | outcome [4] | outcome [5] | outcome [6]

COc1ccc(N=Nc2cc(C)c(N=Nc3ccc(S(=O)(=O)O)cc3)cc2OC)cc1
inactive: outcome [7] | Potency [8] | outcome [1] | outcome [3] | outcome [4] | outcome [5] | outcome [6]

Nc1c(NC/C=C\COc2cc(CN3CCCCC3)ccn2)c(=O)c1=O
inactive: outcome [7] | outcome [1] | outcome [3] | outcome [4] | outcome [5] | outcome [6]

COc1cc(C=O)ccc1OC(=O)C(C)C
inactive: outcome [7] | Potency [8] | outcome [1] | Potency [2] | outcome [3] | outcome [5] | outcome [6]

CC(C)CCCCCCOC(=O)C1CCCCC1C(=O)OCCCCCCC(C)C (stereo not drawn)
inactive: outcome [7] | Potency [8] | outcome [1] | outcome [3] | outcome [4] | outcome [5] | outcome [6]

CC(=O)c1ccc(OCC(=O)N2CCCCC2)cc1
inactive: outcome [7] | Potency [8] | outcome [1] | outcome [3] | outcome [4] | outcome [5] | outcome [6]

C[C@@H]1C[C@H]2[C@@H]3C[C@H](F)C4=CC(=O)C=C[C@]4(C)[C@@]3(F)[C@@H](O)C[C@]2(C)[C@@]1(O)C(=O)CO
inactive: outcome [9] | Potency [8] | outcome [1] | fluorescence, relative to Rose Bengal [3] -0.458% [at 18.6 µM] | fluorescence, % of fluorescein control [4] 0.0352% [at 18.6 µM] | fluorescence, % of triamterene [5] -0.0057% [at 18.6 µM] | fluorescence, % of fluorescent control [6] -0.084% [at 18.6 µM]

CN[C@@H]1[C@@H](O)[C@@H](O[C@@H]2[C@H](O)[C@H](O[C@H]3OC(CN)=CC[C@H]3N)[C@@H](N)C[C@H]2N)OCC1(C)O (stereo partly drawn)
inactive: outcome [7] | Potency [8] | outcome [1] | outcome [3] | outcome [4] | outcome [5] | outcome [6]

CCCCCCCCOC(C)=O
inactive: outcome [7] | Potency [8] | outcome [1] | outcome [3] | outcome [5] | outcome [6]

Cc1ncc([N+](=O)[O-])n1CC(O)CCl (stereo not drawn)
inactive: outcome [7] | Potency [8] | outcome [1] | fluorescence, relative to Rose Bengal [3] -0.0192% [at 18.6 µM] | fluorescence, % of fluorescein control [4] -0.155% [at 18.6 µM] | fluorescence, % of triamterene [5] -0.195% [at 18.6 µM] | fluorescence, % of fluorescent control [6] -0.364% [at 18.6 µM]

CCC1COC(=O)O1 (stereo not drawn)
inactive: outcome [7] | Potency [8] | outcome [1] | outcome [3] | outcome [4] | outcome [5] | outcome [6]

NC(Cc1c[nH]c2ccccc12)C(=O)O (stereo not drawn)
inactive: outcome [9] | Potency [8] | outcome [1] | outcome [3] | outcome [4] | outcome [5] | outcome [6]

Nc1ccc(/C=C/c2ccc(N)cc2S(=O)(=O)O)c(S(=O)(=O)O)c1
inactive: outcome [9] | outcome [1] | outcome [3] | outcome [4] | outcome [5] | outcome [6]
